Source: PubChem BioAssay (National Center for Advancing Translational Sciences (NCATS))
ClpP mod: qHTS Assay for Activators of ClpP; 340,000 tested, 1.9% active; purified B. subtilis ClpP, FRET peptide cleavage, 20 min; ATP-dependent Clp protease proteolytic subunit (Bacillus subtilis (strain 168)), P80244; AID 651965, 2013; Potency, µM (series often up to 57.5 µM), inactives show at the highest dose activity change, negative = active; active = well fitted falling curve with a large enough effect; inconclusive = small, poorly fitted or top-dose-only effect; inactive = no such curve, though single readings can be large or run the other way; note: potency is the fitted concentration of half-maximal effect; the source files actives as falling curves though it sought activators and does not explain the sign; nearly all actives have a fitted effect of over 65% in size
Target sequence (P80244 whole entry, looked up): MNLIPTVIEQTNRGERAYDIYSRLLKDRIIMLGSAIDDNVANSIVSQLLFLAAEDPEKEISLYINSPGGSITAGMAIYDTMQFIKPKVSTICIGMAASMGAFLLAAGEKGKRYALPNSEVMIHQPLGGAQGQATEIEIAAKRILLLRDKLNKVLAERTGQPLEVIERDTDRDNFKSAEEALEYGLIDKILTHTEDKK
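Purified B. subtilis ClpP, 10 microg/mL final in Tris/HCl pH8 with KCl, BSA, glycerol and Tween-20, cleaved an Abz/nitrotyrosine-quenched decapeptide. Fluorescence (ex 320, em 430) was read at 0 and 20 min at room temperature. Delta was normalized to 5.8 microM ADEP and DMSO/no-enzyme controls.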
uPA surface inh: inhibitors of cell surface uPA generation; 330,000 tested, 0.31% active; Potency, µM (top dose mostly 38.3 µM), inactives show at the top dose activity change, negative = inhibition, usual class: inhibitors; cell surface uPA generation assay, qHTS; active = well fitted inhibition curve with a large enough effect; inconclusive = small, poorly fitted or top-dose-only effect; inactive = no such curve, though single readings can be large or run the other way; tested in mouse RAW 264.7 cells; note: potency is the fitted concentration of half-maximal effect; % is set by controls: 0 for no effect and ±100 for the full control effect; nearly all actives have a fitted effect of over 55% in size
TCR activator: activators of T cell receptors. 330,000 tested, under 10 active. Potency, µM (highest dose often 9.22 µM), for the others: at the top dose activation of IL-2 secretion, hits mostly activators. primary human leukocytes, anti-CD3, IL-2 HTRF, 48 h; note: % of control where 0% means no effect
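TCR engagement came from a-CD3 beads alone, with compounds added to primary human leukocytes for 48 hr. Secreted IL-2 bridged europium cryptate- and d2-labelled anti-IL-2 antibodies, giving FRET emission at 665nm after 320nm excitation.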
Sfp PPTase inh: blocks B. subtilis Sfp PPTase activity; AID 1490; Potency, µM, inactives show largest response in the series, negative = inhibition, hits mostly inhibitors; Biochemical Sfp PPTase activity, qHTS; 310,000 tested, 3.5% active;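 note: the enzyme is Sfp with the accession as filed and its product quenches rhodamine fluorescence; potency is the fitted concentration of half-maximal effect; 0% = enzyme reaction without inhibitor and -100% = no enzyme wells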
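Sfp 15 nM + cpd, 15 min RT; start w/ rhodamine-CoA 5 uM, BHQ-2-YbbR 12.5 uM (final); 50 mM Hepes pH 7.6, 10 mM MgCl2, 0.01% NP-40, 0.01% BSA; read 525/598 nm at 0 and 30 min.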
Starred values were filed as active, the others as inactive; u = inconclusive; x = no result given; [ ] = dose if it differs, or a comment. Most compounds without a hit are left out; they make up all but 4.2% or so of the library. Unless noted, calls come from the whole dose curve; as a rule, active = well fitted curve in the direction sought with a large enough effect; inconclusive = small, poorly fitted or top-dose-only effect, or another doubt; inactive = no such curve, though single readings can be large; an effect the other way counts as inactive or inconclusive.

SMILES	ClpP mod	uPA surface inh	TCR activator	Sfp PPTase inh
CNc1cncc(-c2ccc(F)cc2F)n1	5.1%	x	x	x
Cc1c(C(=O)NCc2ccccc2C(F)(F)F)sc(=O)n1Cc1ccc(F)cc1	2.4%	x	x	x
Cc1ccc(NC(=O)CSCC(=O)Nc2nnc(C)s2)cc1	28.2µM*	6.8%	3.6%	x
Cc1cc(=O)[nH]c2nnc(SCc3c(F)cccc3Cl)n12	-5.9%	x	x	x
O=C(CSc1ccc(Cl)cc1)Nc1ccc(-c2nc3ccccc3[nH]2)cc1	25.1µM*	1.9%	-0.6%[46.1 µM]	u
Cc1nnc(N2C(=O)C(O)=C(C(=O)c3ccco3)C2c2ccc(F)cc2)s1 (stereo not drawn)	0.4%	4.4%	4.8%	-12.2%
CCN(CC)c1ccc(/C=C(/C#N)c2nc3ccccc3[nH]2)c(OC(C)C)c1	0.6%	10µM*	-1.9%	2.0%
NC(=O)SCC(=O)Nc1ccccc1C(=O)O	-4.5%	5.5%	-27.9%	17.8µM*
Cc1ccc(-c2cc(C(=O)NCc3ccco3)c3ccccc3n2)o1	u	-2.4%	8.5%	44.7µM*
Cc1ccc2c(c1)c(N=NC(N)=S)c(O)n2Cc1ccccc1	25.1µM*	-2.7%	10.9%[46.1 µM]	-3.5%
CCn1c(SCc2nc3ccccc3s2)nnc1-c1cccs1	-7.1%	x	-0.2%	1.7%
CN(C)c1cc(-c2cccc(NS(C)(=O)=O)c2)ncn1	x	x	x	-7.5%
Cc1ccc(S(=O)(=O)NCC(=O)OCC(=O)Nc2cccc(S(=O)(=O)NC3=NCCCCC3)c2)cc1	25.1µM*	6.6%	-6.2%	8.3%
S=c1[nH]c(-c2ccccc2)cn1/N=C/c1cccs1	x	-1.2%	2.7%	u
Cc1ccc(C(C)C)c(OCC(=O)Nc2cc(-c3nc4ccccc4[nH]3)ccc2C)c1	4.0%	x	x	x
O=C1CCCC2=C1C1O[C@](CCCCN3C(=O)c4ccccc4C3=O)(Cc3ccccc31)O2	x	x	x	-1.8%
CCOC(=O)CSC1=C(C#N)C(c2ccccc2)C(C(C)=O)=C(C)N1 (stereo not drawn)	-3.0%	-2.7%	x	79.4µM*
CNC(=S)N/N=C/c1ccco1	0.7%	5.1%	2.0%	56.2µM*
Cc1ccc(-n2nc(C(=O)N(C)c3ccccc3Cl)c3c4ccccc4n(C)c3c2=O)cc1	-3.4%	x	x	x
N#C/C(=C\c1ccc(N2CCOCC2)o1)c1nc2ccccc2[nH]1	2.6%	-7.4%	9.1%	31.6µM*
Cc1cc(C)c2cc(CN(Cc3ccco3)C(=S)NCC3CCCO3)c(=O)[nH]c2c1 (stereo not drawn)	-3.6%	12.5%	-5.2%	20µM*
COC(=O)c1ccc(CSc2cc(C)c3cc(C)cc(C)c3n2)o1	3.1%	14.4%	-2.6%	14.1µM*
Cc1cc(=O)oc2cc(OCC(=O)N3CCc4ccccc4C3)ccc12	25.1µM*	-3.8%	-5.3%	17.5%
COc1ccccc1-c1nnc(NC(=O)C(C)C)s1	31.6µM*	4.3%	-1.3%	10.7%
Cc1ccccc1-c1nc(-c2ccccn2)no1	x	u	7.6%	8.0%
SMILES	ClpP mod	uPA surface inh	TCR activator	Sfp PPTase inh
CCc1ccc2c(CN(C)Cc3ccc(OC(F)F)c(OC)c3)cc(=O)oc2c1	x	-11.8%	-1.9%	-4.4%
Cc1ccc(Nc2c(-c3c[nH]c4ccccc34)nc3ccccn23)cc1	4.1%	x	x	x
Cc1ccc(Cl)c(OC(=O)Cn2cnc3c2c(=O)n(C)c(=O)n3C)c1	x	4.5%	1.8%	15.0%
Cc1c(NC(=O)c2cccc(-c3cc4ccccc4oc3=O)c2)cccc1-c1nc2ncccc2o1	22.4µM*	4.7%	6.8%[46.1 µM]	12.7%
Cc1nnc(NC(=O)C2CCCO2)s1 (stereo not drawn)	0.6%	0.3%	-2.1%[46.1 µM]	-6.3%
O=C(O)c1cc2c(ccc3ccccc32)oc1=O	x	x	x	9.1%
Cc1cc(-c2ccccc2)nc(Oc2cccc(C(F)(F)F)c2)c1S(C)(=O)=O	35.5µM*	5.5%	5.6%	-1.7%
COc1ccc(-c2cc(-c3ccco3)[nH]c(=O)c2C#N)cc1OC	4.2%	-3.6%	-1.9%	22.4µM*
NS(=O)(=O)c1ccc(CCNC(=O)C2CCN(S(=O)(=O)c3c(Cl)cccc3Cl)CC2)cc1	x	4.5%	7.4%	0.5%
COc1cccc(OC)c1C(=O)Nc1cccc(-n2cnnn2)c1	-1.4%	11.4%	-16.0%	14.2%
